Reference: PubChem BioAssay AID463173 (ICCB-Longwood Screening Facility, Harvard Medical School, 2010)
Out of some 52,000 compounds screened, about 4,300 (8.3%) were called active. Shown is part of a subset that was picked to be rich in actives. A number with no mark means an inactive call. Cut-off read from the data, not from the text of the source: active = survival mostly below about 52% (no sharp cut-off); inactive = mostly above about 56%.

These molecules were tested on DeltatarO mutant (assay: S. aureus survival, RN4220 and DeltatarO strains – OD600, teichoic acid synthesis inhibitors, primary screen (AID 463173)). Settings: S. aureus RN4220 wild type/DeltatarO growth, OD600, 18 h, active compounds read low, screened at 18.75 µg/mL (by protocol).

SMILES | survival
CCc1ccc(NC(=O)N2CCOc3ccc(Cl)cc32)cc1 | 65%
Cc1cc(C)cc(NC(=O)Cc2csc(C)n2)c1 | 39% (active)
COc1ccc(N2CCN(C(=O)c3ccc4nc(N5CCC(C)CC5)sc4c3)CC2)cc1 | 84%
COc1ccc(-n2ccnc(NCc3cccs3)c2=O)cc1 | 20% (active)
Cc1cc(-n2c(C)nc3ccccc3c2=O)ccc1NC(=O)c1ccccc1[N+](=O)[O-] | 69%
COc1ccc(CCNC(c2ccc(F)cc2)c2nnc(-c3ccccc3Cl)o2)cc1OC (stereo unspecified) | 57%
CCCCN(CC)C(=O)c1c[nH]c2ccc(S(=O)(=O)N(C)c3ccc(Cl)cc3)cc2c1=O | 95%
Cc1ccc(C(=O)CC2(O)C(=O)N(Cc3ccccc3)c3ccccc32)c(C)c1 (stereo unspecified) | 41% (active)
Cc1cc(F)ccc1Nc1nc2ccc(Cl)cc2n2cnnc12 | 90%
CCN(CC)C(=O)Cn1cc(SCC(=O)Nc2cccc(C)c2)c2ccccc21 | 69%
O=C(Nc1ccc(Cl)cc1)C1CCN(S(=O)(=O)c2ccc(Br)s2)CC1 | 47% (active)
CCc1nnc(SC(CC)C(=O)Nc2ccc(OC)c(Cl)c2)c2cc3occc3n12 (stereo unspecified) | 72%
CCc1ccccc1NC(=O)C(=O)c1cc(C)n(-c2ccccc2F)c1C | 87%
N#Cc1c(C(F)(F)F)cc(-c2ccc(F)cc2)nc1SCC(=O)Nc1ccccc1 | 72%
COc1ccc(C(=O)Oc2c(Sc3ccc(C)cc3)c(C)nn2C(C)(C)C)cc1OC | 115%
O=C(Nc1nc2n(n1)C(c1ccccc1)C=C(c1ccc(Cl)cc1)N2)c1ccco1 (stereo unspecified) | 42%
COc1ccc(C2(CNC(=O)C(=O)Nc3cccc(C(F)(F)F)c3)CCCC2)cc1OC | 102%
CC1=C(c2ccc(C)cc2)S(=O)(=O)N(Cc2ccc(C(=O)NCc3ccccc3)cc2)C1=O | 81%
Cc1cc(C)cc(NC(=O)Cn2c(-c3cncs3)nc3ccccc32)c1 | 37% (active)
c1ccc(Cn2nnnc2C(c2cccs2)N(Cc2cccnc2)Cc2ccco2)cc1 (stereo unspecified) | 64%
COc1ccc(CNC(=O)C2CCN(S(=O)(=O)c3ccc(C)cc3)CC2)cc1 | 56% (active)

SMILES | survival
CCOC(=O)c1cnn(-c2ccc(C(=O)Nc3ccc(OC(F)(F)F)cc3)cc2)c1N | 124%
COc1ccc(CCNC(=O)CN(c2ccccc2)S(=O)(=O)N(C)C)cc1OC | 62%
O=C(Nc1cccc(O)c1)c1cc2nc(-c3ccc(Br)cc3)cc(C(F)(F)F)n2n1 | 120%
CCCCOc1ccc(NC(=O)CS(=O)CC(=O)Nc2ccc(OC)cc2)cc1 (stereo unspecified) | 84%
CNC(=S)NC1CC2CCCC(C1)N2Cc1ccco1 (stereo unspecified) | 80%
Cc1cc(F)ccc1NC(=O)c1csc2c1CCC(C)C2 (stereo unspecified) | 89%
Cc1cc(N2CCN(C)CC2)nc2ccc(NC(=O)Nc3ccccc3Br)cc12 | 84%
Cc1nc2c(-c3ccccc3)c(C)[nH]n2c(=O)c1Cc1ccc(Br)cc1 | 7% (active)
COc1cc(CN(C(=O)c2oc3ccccc3c2C)C2CCS(=O)(=O)C2)cc(OC)c1OC (stereo unspecified) | 55%
CCOc1ccc(/C=C/c2nc(C#N)c(N3CCN(CC)CC3)o2)cc1 | 70%
Cc1cccc(Cn2nnc3c(=O)[nH]c(C4CCN(C(=O)c5ccc(F)cc5)CC4)nc32)c1 | 28% (active)
CCOC(=O)c1cnc2ccccc2c1NCC(C)O (stereo unspecified) | 89%
Brc1cccc(-c2nnn3c2nc(NC2CCCCC2)c2ccccc23)c1 | 64%
O=C(Nc1sc2c(c1C(=O)NCC1CCCO1)CCCC2)c1cc(=O)c2ccccc2o1 (stereo unspecified) | 50%
CC(=O)c1cccc(N(C(=O)Cn2nnc3ccccc32)C(C(=O)NCc2ccccc2)c2ccc(F)cc2)c1 (stereo unspecified) | 85%
O=S(=O)(c1ccc(Br)cc1)N1CCOCC1 | 94%
Cc1coc2c(C)c3oc(=O)c(CCC(=O)N4CCCCC4)c(C)c3cc12 | 44% (active)
Cc1ccc(CN2CCCN(Cc3c(C)cc(C)cc3C)S2(=O)=O)cc1 | 91%
COc1ccc(C2CC(=O)c3c([nH]c(C(=O)OC4CCCCCC4)c3C)C2)cc1OC (stereo unspecified) | 81%
Cc1ccc(CNC(=O)CCC(=O)N2CCSc3ccccc32)cc1 | 113%
COc1ccc(OCc2nc3ccccc3n2C(C)c2ccccc2)cc1 (stereo unspecified) | -15% (active)

SMILES | survival
Cc1cccc(OCC(=O)Nc2ccc3c(c2)N(C)C(=O)c2ccccc2S3)c1 | 73%
CC1CCCCN1c1c(S(=O)(=O)c2ccc(Cl)cc2)cnc2ccccc12 (stereo unspecified) | 102%
O=C(Cn1ncc2ccsc2c1=O)N1CCN(c2ccc(Cl)cc2)CC1 | 78%
CCOC(=O)c1ccc(NC(=O)CN2C(=O)C(C)(C)c3ccccc32)cc1 | 115%
Cc1ccc(NC(=O)CCCn2nc(C)c3c(C)n(-c4ccccc4)nc3c2=O)c(Cl)c1 | 89%
CCCN(Cc1cccs1)C(=O)Nc1ccc(F)c(Cl)c1 | 58%
COc1ccc(C2C=C(c3ccc(C)cc3)Nc3c(C(=O)Nc4ccccc4)cnn32)cc1 (stereo unspecified) | 53% (active)
COc1cc(/C=C/c2nc(C#N)c(N3CCN(C)CC3)o2)cc(OC)c1OC | 73%
Cc1nc2nc(SCC(=O)NCc3ccccc3Cl)nn2c(C)c1Cc1ccccc1 | 64%
Cc1cccn2c(=O)cc(CSc3nnc(NC(=O)COc4ccccc4)s3)nc12 | 84%
COc1ccc(OC)c(NC(=O)CSC2=Nc3ccccc3C3=NC(CC(=O)NCc4ccco4)C(=O)N23)c1 (stereo unspecified) | 99%
COc1ccc(Nc2nc3ccccc3nc2NS(=O)(=O)c2ccc(C)cc2)c(OC)c1 | 63%
COc1ccccc1CNC(=O)C1CCN(c2ncnc3c2nc2n3CCCCC2)CC1 | 94%
CC(=O)N1CCc2c(sc3nc(SCC(C)C)n(-c4ccc(F)c(Cl)c4)c(=O)c23)C1 | 63%
O=C(CCc1cn(Cc2ccccc2Cl)c2ccccc12)NC1CCCCC1 | 71%
CCc1ccc2occ(CC(=O)Nc3ccc(OC)c(Cl)c3)c2c1 | 88%
Cc1cccc(NC(=O)c2sc3cccc(Cl)c3c2Cl)c1 | 11% (active)
CC(=O)c1ccc(NC(=O)CSc2ccc(-c3cccs3)nn2)cc1 | 126%
CCN1CCC(N(Cc2cccc(OC)c2)C(=O)Nc2cccc(C)c2C)CC1 | 20% (active)
